Compound activity from PubChem BioAssay.
An excerpt weighted towards active compounds, which were near 11% of everything screened.
NPR1 antag = human Npr1 receptor antagonism; Potency, µM (top dose mostly 46.3 µM), inactives show at the top dose activity change, negative = inhibition, hits mostly inhibitors; 76,000 tested, 1.6% active; HEK293 hNpr1 GloSensor cGMP, ANP-stimulated luminescence; P16066; calls by dose curve; also: nearly all actives have a fitted effect of over 60% in size
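Compound pre-incubated 30 min at room temperature on GloSensor-loaded HEK293 cells stably carrying hNpr1 and the pGS-40F cGMP biosensor. Stimulation uses hNppA at 0.1 nM final; luminescence is taken at baseline and 20 min post-agonist.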
3T3 cytotox = kills NIH 3T3 cells; NIH 3T3 viability, CellTiter-Glo ATP luminescence, 48-72 h; Potency, µM (titrated, usually from 96.7 µM), for inactives: at the highest dose activity change, negative = cytotoxicity, most hits filed as inhibitors; 94,000 tested, 4.3% active; AID 1345082; also: nearly all actives have a fitted effect of over 55% in size
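Cytotoxicity was measured by CellTiter-Glo ATP luminescence after 48 or 72 h compound exposure at 37 °C. Mouse NIH 3T3 fibroblasts were seeded at 400 cells/well and dosed by 23 nL pin transfer.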
HEK cytotox = cytotoxic compounds in HEK 293 cells; AID 1345083; Potency, µM (top dose mostly 115 µM), without a hit: at the top dose activity change, negative = cytotoxicity, most hits filed as inhibitors; HEK 293 viability, ATP luminescence (CellTiter-Glo), 48-72 h; 94,000 tested, 6.6% active; also: nearly all actives have a fitted effect of over 60% in size
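Read-out: CellTiter-Glo ATP luminescence. Cells: HEK 293, 250 cells/well. Exposure: 48 or 72 hr, 37 degree Celsius.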
FLuc inh = inhibitors of firefly (Photinus pyralis) luciferase; purified P. pyralis luciferase, luminescence, biochemical; Potency, µM (highest dose often 115 µM), usual class: inhibitors; 76,000 tested, 2.5% active; AID 1347043; also: nearly all actives have a fitted effect of over 65% in size
Target sequence (P08659 whole entry, looked up): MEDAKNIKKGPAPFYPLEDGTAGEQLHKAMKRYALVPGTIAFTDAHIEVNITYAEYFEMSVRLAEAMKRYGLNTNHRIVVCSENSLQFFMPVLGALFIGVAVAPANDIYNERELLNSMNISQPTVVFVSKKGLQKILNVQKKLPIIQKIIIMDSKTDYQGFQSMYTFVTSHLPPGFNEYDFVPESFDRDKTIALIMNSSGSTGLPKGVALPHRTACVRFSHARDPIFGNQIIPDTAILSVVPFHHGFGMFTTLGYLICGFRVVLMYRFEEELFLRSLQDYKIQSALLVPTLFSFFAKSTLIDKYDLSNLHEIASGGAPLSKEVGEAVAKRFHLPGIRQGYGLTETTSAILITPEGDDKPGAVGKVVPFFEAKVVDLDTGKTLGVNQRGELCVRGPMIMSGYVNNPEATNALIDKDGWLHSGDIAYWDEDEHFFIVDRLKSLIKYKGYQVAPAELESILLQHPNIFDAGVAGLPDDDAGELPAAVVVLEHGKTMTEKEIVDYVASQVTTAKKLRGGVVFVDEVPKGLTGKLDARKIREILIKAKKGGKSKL
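Luminescence read by CCD imaging after purified firefly luciferase (10nM final) was added to substrate buffer holding 10uM D-luciferin and 10uM ATP, pH 7.5, pre-dosed with compound.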
Numbers without * were called inactive; i = inactive; ? = inconclusive; · = not tested or not shown; [ ] = dose if it differs, or a comment. Unless noted, calls follow the shape of the dose curve; as a rule, active = well fitted curve in the direction sought with a large enough effect; inconclusive = small, poorly fitted or top-dose-only effect, or another doubt; inactive = no such curve, though single readings can be large; an effect the other way counts as inactive or inconclusive. % is scaled to controls: 0 for no effect and ±100 for the full control effect; potency is read from the fitted curve at half-maximal effect.

SMILES | NPR1 antag | 3T3 cytotox | HEK cytotox | FLuc inh
O=C(NC1CCN(c2cc(-c3ccc(Cl)cc3)[nH]n2)C1)c1ccccc1Br (stereo unspecified) | ? | 35µM* | 28µM* | i
COc1cccc(-c2ccccc2NC(=O)C2CCN(CC=C(C)C)CC2)c1 | 4% | 20µM* | ? | i
COCCn1c(C)cc(C(=O)N2CCC(N3C[C@H](O)C[C@H]3C(=O)NC3CCCCC3)CC2)c1C | 2% | -10% | 3% | i
COc1ccc(-c2nnc([C@H]3CCN(S(=O)(=O)Cc4ccccc4)C3)o2)cc1 | -3%[70.6 µM] | ? | ? | 50µM*
COc1ccnc(N2CCC(CO)(Cc3ccccc3C(F)(F)F)CC2)n1 | -7% | ? | ? | i
CN1CC(=O)N(C2CCCCC2)Cc2c1ncnc2N1CCN(c2ncccn2)CC1 | · | 45µM* | 45µM* | ·
O=C(Nc1cccn2nc(C3CCC3)nc12)c1ccccn1 | -20% | 8.9µM* | ? | i
CCN1C[C@H]2COc3ccccc3[C@H]2N(C(=O)COc2ccccc2)CCC1=O | · | ? | -9% | ·
COc1ccc(C(=O)N2CC[C@@H]3COCCN(C)[C@@H]3C2)c(OC)c1 | -11% | 1% | ? | 22µM*
COc1ccc(-c2cnc3[nH]cc(CC(=O)Nc4ccc(F)c(Cl)c4)c3c2)cc1 | -23%[70.6 µM] | 32µM* | ? | i
Cc1ccccc1C(=O)N1CCC(C(=O)N2CCCC(c3nc4ccncc4[nH]3)C2)CC1 (stereo unspecified) | · | i | i | ·
FC(F)(F)c1ccc(N2C3CCC2CN(Cc2ccc(-c4ccccc4)cc2)C3)cc1 | 0% | -4% | i | i
O=C(Cc1cccc(Cl)c1)N1CCC(C(=O)N2CCC(c3nc4ncccc4[nH]3)CC2)C1 (stereo unspecified) | · | -27% | -21% | ·
Cc1ccc(-c2cc3c(=O)n(CCNC(=O)Cc4ccsc4)ccn3n2)cc1C | -16% | ? | ? | 5µM*
F[C@@H]1CN(Cc2ccc(C(F)(F)F)cc2)C[C@@H]1OCc1nc2ccncc2[nH]1 | ? | ? | ? | i
CCCCCNC(=O)C1CCCN1Cc1cccc(-c2ccc(C)c(Cl)c2)c1 (stereo unspecified) | · | ? | 45µM* | ·
CCOc1ccc(CC(=O)NCCn2ccn3nc(-c4ccc(C)cc4C)cc3c2=O)cc1 | ? | ? | ? | 25µM*
CCCS(=O)(=O)N1CCC2(CC1)CCC(O)(CN1CCCC1)CC2 | · | -38% | ? | ·
O=C(NC[C@H]1Cn2c(-c3ccc(F)cc3)cnc2CO1)c1ccc(Cl)cc1 | 18µM* | ? | 89µM* | ?
O=C(NCc1ccccn1)C1CCN(c2nccc(-c3cccnc3)n2)CC1 | -1% | ? | i | i
COCCCNC(=O)c1cc(-c2ccsc2)nc2c1cnn2C | · | ? | 0%[172 µM] | ·
Cc1cccc(CNC(=O)c2ccc3c(c2)N(C)C2CCCN2C3=O)c1 (stereo unspecified) | -7% | ? | ? | i
Cc1nn2c(c1-c1cccnc1N1CCOCC1)N(C(=O)COc1ccccc1)CCC2 | 2%[70.6 µM] | 100µM* | 1%[172 µM] | i
O=C1CCC2(C(=O)NCc3ccc4c(c3)OCO4)CCC=C2N1C1CCCC1 (stereo unspecified) | · | -28% | ? | ·
CCN(CC)C(=O)CCC1CCN(c2cc(NC3CC3)ncn2)CC1 | ? | -23% | -12% | i
SMILES | NPR1 antag | 3T3 cytotox | HEK cytotox | FLuc inh
COc1ccccc1CN1CC[C@@H]2OCC(=O)N(Cc3c[nH]c4ccccc34)[C@H]2CC1 | -16%[70.6 µM] | ? | ? | i
Fc1ccc(OC2CNC2)cc1 | · | -6%[174 µM] | -8%[230 µM] | ·
COc1ccccc1C(=O)N1CCC(n2cc(-c3nc(-c4ccccc4)no3)nn2)C1 (stereo unspecified) | 13µM* | ? | 28µM* | 32µM*
c1ccc(-c2cc(NCCCOc3cccnc3)n3nccc3n2)cc1 | -3% | -22% | ? | i
CC(C)Cn1c(=O)c(C(=O)N2CCN(C(=O)c3ccc(Cl)nc3)CC2)nc2cccnc21 | · | -12% | i | ·
O=C(Cc1ccc(Cl)cc1)N1CCN(C(=O)c2nc3cccnc3n(C3CC3)c2=O)CC1 | · | -11% | i | ·
CCN1c2cc(C(=O)Nc3ccc(C)c(F)c3)ccc2C(=O)N2CCCCC21 (stereo unspecified) | 0% | 28µM* | ? | i
CN(C)c1ccc(NC(=O)CCn2ccn3nc4c(c3c2=O)CCCC4)cc1 | -1% | -26% | ? | 40µM*
CC1(c2cccnc2)N(CCOc2ccccc2)C(=O)OC12CCN(C(=O)CN1CCOCC1)CC2 (stereo unspecified) | 5% | ? | -2% | i
O=C(CNC(=O)c1cccc(-c2ccc(C(F)(F)F)cc2)c1)NCc1ccccc1F | · | ? | 22µM* | ·
COc1ccc(Nc2nccc3c(=O)cc(N4CCOCC4)oc23)cn1 | 9%[70.6 µM] | 89µM* | -32%[172 µM] | i
O=C(NC1CCCCCC1)c1ccc2oc(-c3ccncc3)nc2c1 | · | -24% | 35µM* | ·
O=C(NCC(F)F)C1CCCCN1Cc1ccc(-c2cccs2)cc1 (stereo unspecified) | · | -25% | 25µM* | ·
COc1ccc(OC)c(NC(=O)Cn2c(-c3ccc(Cl)cc3)nc(C)c(CCO)c2=O)c1 | -2% | -11% | -2% | i
CCc1cccc2c(C(CC(=O)NCC(C)C)c3cccc([N+](=O)[O-])c3)c[nH]c12 (stereo unspecified) | -1% | 35µM* | ? | i
Cc1nc(-c2ccccc2)n(CC(=O)Nc2ccc(F)c(Cl)c2)c(=O)c1CCO | -27% | ? | 40µM* | i
C[S+](=O)([O-])c1ccc(-c2ncc3c(n2)OCCN(c2ccccc2)C3=O)cc1 | 3%[70.6 µM] | ? | ? | ?
N#Cc1cccc(OCc2nnc(C(=O)N3CCC[C@@H]3c3nc4ccccc4[nH]3)n2-c2ccccc2)c1 | -17% | ? | -13% | i
O=C(NCc1ccc(F)cc1)c1ccc2nnc(C3CC3)n2c1 | · | ? | -21%[172 µM] | ·
COc1ccc(C(=O)NC2CCN(c3cc(-c4cccs4)[nH]n3)CC2)cc1 | 0% | ? | ? | 18µM*
CCCN(C)c1nccnc1OC1CCN(C(=O)c2ccccc2OC)C1 (stereo unspecified) | -9% | ? | ? | ?
O=C1NC2(CCN(CC3CCCCC3)C2)Oc2ccccc21 (stereo unspecified) | 6%[70.6 µM] | ? | 63µM* | i
O=C(Cc1cccc(Cl)c1)N1CCC2(CC1)CCN(Cc1cccs1)c1ccccc1O2 | 13% | ? | 25µM* | i
